From the supplement of paper PMC11732987, “Enantioselective OTUD7B fragment discovery through chemoproteomics screening and high-throughput optimisation” (Communications Chemistry, 2025)

Columns and labels:
Assay in all cases: log2 ratio of Biotin-Ahx-Ub-VS probe labelling (fragment/DMSO); higher = less target engagement (more negative = stronger competition), active = hit call of the paper (q ≤ 0.05, log2 ratio ≤ -1)
Settings in all cases: compound concentration: 200 uM; treatment time: 3 h
USP19 = molecular target: T1, USP19 (UniProt O94966)
T1 sequence (whole entry): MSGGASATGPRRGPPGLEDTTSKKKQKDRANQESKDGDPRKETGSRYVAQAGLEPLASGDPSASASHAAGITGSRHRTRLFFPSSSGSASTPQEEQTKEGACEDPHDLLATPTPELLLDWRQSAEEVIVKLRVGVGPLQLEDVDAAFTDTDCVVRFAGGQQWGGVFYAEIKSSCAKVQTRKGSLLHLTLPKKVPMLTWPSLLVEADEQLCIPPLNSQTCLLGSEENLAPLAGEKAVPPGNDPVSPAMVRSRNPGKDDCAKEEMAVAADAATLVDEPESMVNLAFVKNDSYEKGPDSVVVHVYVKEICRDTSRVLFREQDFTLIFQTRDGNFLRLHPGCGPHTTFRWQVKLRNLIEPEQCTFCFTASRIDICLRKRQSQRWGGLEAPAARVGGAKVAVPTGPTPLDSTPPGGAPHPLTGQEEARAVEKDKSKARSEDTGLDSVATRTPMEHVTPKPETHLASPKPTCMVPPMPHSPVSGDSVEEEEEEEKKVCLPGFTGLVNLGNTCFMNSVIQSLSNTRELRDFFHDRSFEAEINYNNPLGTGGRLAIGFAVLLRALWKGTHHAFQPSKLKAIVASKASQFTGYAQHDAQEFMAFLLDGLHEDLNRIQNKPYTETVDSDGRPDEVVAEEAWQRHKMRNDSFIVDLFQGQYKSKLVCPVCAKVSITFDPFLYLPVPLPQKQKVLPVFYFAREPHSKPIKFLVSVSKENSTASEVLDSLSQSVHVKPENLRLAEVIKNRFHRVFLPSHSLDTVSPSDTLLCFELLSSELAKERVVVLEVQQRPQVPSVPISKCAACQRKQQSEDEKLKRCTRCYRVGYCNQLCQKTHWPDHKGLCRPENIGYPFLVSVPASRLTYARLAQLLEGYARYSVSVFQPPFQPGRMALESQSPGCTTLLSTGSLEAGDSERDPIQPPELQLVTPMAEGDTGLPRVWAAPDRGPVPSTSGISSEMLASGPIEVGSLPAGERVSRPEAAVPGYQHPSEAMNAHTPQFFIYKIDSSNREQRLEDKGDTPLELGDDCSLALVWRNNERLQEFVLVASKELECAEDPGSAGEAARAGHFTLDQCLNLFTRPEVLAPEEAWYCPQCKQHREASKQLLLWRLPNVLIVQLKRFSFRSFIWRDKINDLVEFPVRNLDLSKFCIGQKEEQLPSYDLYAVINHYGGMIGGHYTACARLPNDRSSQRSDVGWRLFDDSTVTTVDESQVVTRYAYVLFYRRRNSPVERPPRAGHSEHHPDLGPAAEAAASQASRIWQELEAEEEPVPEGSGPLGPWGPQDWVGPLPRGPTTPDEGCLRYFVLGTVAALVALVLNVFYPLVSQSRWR
Method in brief: (§1)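 In triplicate, 495 µg of HEK293T lysate per sample was incubated with fragment at 200 µM or vehicle for 3 h. Biotin-Ahx-Ub-VS was then added to 0.5 µM final for 1 h, and labelled DUBs were captured with NeutrAvidin, digested with LysC and trypsin, and measured by diaPASEF LC-MS/MS. Data are average log2 fragment/vehicle ratios by unpaired t-test from global-median-normalised Spectronaut label-free quantities, restricted to proteins with ≥2 unique peptides.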

USP24 = USP24 (UniProt Q9UPU5)
Method in brief: as §1

USP25 = molecular target: T2, USP25 (UniProt Q9UHP3)
T2 sequence (whole entry): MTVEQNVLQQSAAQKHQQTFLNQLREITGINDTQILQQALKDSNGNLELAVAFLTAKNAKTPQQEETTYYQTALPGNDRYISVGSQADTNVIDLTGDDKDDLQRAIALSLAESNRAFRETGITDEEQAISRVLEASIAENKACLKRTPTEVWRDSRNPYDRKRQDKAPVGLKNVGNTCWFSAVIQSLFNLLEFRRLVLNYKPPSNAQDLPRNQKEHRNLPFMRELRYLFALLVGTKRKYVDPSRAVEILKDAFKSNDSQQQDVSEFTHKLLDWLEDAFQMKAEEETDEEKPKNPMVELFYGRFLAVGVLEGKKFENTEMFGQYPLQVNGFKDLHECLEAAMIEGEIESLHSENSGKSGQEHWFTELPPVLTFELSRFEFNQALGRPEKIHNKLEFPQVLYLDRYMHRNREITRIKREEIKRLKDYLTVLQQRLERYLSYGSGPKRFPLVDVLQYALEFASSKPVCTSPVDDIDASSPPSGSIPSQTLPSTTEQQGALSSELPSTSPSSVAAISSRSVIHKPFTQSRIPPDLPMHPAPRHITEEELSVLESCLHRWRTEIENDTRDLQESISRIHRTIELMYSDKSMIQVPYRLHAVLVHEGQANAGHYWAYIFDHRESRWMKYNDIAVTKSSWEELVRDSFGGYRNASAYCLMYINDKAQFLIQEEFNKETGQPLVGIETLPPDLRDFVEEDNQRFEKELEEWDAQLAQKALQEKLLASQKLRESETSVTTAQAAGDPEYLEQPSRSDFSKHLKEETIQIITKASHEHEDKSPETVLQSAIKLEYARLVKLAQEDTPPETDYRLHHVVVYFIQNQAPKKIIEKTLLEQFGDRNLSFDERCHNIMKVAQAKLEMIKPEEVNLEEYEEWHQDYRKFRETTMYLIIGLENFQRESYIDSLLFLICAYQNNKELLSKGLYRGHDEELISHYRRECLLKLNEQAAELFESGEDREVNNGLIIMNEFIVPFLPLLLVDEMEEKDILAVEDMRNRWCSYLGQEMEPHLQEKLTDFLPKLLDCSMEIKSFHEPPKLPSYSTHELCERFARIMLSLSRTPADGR
Method in brief: as §1

USP28 = molecular target: T3, USP28 (UniProt Q96RU2)
T3 sequence (whole entry): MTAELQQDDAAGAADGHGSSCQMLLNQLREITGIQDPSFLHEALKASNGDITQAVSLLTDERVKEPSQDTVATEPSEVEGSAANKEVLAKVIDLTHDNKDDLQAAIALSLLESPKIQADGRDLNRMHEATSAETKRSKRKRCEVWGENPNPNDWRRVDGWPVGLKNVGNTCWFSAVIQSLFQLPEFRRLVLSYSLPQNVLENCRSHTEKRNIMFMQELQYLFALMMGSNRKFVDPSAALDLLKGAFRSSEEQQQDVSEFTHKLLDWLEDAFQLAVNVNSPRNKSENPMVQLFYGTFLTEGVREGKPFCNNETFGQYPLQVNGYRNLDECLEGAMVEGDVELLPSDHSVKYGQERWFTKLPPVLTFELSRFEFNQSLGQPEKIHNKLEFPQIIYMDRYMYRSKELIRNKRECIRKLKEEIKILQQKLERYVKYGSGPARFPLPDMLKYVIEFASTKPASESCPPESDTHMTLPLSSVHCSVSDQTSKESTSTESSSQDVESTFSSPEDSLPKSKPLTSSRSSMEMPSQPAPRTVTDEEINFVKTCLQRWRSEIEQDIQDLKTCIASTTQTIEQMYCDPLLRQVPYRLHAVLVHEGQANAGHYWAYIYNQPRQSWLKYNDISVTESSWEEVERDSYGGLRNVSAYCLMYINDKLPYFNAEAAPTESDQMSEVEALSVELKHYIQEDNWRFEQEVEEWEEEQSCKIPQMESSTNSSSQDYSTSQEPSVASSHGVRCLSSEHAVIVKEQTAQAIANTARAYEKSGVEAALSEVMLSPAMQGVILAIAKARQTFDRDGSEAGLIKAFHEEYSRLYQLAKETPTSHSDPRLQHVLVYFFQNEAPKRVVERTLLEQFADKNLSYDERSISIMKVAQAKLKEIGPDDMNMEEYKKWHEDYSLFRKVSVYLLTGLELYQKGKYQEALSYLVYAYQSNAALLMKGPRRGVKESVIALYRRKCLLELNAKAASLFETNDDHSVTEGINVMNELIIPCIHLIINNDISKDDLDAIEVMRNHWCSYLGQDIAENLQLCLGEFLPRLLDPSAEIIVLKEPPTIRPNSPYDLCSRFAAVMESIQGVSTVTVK
Method in brief: as §1

Measured: log2 ratio of Biotin-Ahx-Ub-VS probe labelling

Chain of USP24 (Q9UPU5 whole entry): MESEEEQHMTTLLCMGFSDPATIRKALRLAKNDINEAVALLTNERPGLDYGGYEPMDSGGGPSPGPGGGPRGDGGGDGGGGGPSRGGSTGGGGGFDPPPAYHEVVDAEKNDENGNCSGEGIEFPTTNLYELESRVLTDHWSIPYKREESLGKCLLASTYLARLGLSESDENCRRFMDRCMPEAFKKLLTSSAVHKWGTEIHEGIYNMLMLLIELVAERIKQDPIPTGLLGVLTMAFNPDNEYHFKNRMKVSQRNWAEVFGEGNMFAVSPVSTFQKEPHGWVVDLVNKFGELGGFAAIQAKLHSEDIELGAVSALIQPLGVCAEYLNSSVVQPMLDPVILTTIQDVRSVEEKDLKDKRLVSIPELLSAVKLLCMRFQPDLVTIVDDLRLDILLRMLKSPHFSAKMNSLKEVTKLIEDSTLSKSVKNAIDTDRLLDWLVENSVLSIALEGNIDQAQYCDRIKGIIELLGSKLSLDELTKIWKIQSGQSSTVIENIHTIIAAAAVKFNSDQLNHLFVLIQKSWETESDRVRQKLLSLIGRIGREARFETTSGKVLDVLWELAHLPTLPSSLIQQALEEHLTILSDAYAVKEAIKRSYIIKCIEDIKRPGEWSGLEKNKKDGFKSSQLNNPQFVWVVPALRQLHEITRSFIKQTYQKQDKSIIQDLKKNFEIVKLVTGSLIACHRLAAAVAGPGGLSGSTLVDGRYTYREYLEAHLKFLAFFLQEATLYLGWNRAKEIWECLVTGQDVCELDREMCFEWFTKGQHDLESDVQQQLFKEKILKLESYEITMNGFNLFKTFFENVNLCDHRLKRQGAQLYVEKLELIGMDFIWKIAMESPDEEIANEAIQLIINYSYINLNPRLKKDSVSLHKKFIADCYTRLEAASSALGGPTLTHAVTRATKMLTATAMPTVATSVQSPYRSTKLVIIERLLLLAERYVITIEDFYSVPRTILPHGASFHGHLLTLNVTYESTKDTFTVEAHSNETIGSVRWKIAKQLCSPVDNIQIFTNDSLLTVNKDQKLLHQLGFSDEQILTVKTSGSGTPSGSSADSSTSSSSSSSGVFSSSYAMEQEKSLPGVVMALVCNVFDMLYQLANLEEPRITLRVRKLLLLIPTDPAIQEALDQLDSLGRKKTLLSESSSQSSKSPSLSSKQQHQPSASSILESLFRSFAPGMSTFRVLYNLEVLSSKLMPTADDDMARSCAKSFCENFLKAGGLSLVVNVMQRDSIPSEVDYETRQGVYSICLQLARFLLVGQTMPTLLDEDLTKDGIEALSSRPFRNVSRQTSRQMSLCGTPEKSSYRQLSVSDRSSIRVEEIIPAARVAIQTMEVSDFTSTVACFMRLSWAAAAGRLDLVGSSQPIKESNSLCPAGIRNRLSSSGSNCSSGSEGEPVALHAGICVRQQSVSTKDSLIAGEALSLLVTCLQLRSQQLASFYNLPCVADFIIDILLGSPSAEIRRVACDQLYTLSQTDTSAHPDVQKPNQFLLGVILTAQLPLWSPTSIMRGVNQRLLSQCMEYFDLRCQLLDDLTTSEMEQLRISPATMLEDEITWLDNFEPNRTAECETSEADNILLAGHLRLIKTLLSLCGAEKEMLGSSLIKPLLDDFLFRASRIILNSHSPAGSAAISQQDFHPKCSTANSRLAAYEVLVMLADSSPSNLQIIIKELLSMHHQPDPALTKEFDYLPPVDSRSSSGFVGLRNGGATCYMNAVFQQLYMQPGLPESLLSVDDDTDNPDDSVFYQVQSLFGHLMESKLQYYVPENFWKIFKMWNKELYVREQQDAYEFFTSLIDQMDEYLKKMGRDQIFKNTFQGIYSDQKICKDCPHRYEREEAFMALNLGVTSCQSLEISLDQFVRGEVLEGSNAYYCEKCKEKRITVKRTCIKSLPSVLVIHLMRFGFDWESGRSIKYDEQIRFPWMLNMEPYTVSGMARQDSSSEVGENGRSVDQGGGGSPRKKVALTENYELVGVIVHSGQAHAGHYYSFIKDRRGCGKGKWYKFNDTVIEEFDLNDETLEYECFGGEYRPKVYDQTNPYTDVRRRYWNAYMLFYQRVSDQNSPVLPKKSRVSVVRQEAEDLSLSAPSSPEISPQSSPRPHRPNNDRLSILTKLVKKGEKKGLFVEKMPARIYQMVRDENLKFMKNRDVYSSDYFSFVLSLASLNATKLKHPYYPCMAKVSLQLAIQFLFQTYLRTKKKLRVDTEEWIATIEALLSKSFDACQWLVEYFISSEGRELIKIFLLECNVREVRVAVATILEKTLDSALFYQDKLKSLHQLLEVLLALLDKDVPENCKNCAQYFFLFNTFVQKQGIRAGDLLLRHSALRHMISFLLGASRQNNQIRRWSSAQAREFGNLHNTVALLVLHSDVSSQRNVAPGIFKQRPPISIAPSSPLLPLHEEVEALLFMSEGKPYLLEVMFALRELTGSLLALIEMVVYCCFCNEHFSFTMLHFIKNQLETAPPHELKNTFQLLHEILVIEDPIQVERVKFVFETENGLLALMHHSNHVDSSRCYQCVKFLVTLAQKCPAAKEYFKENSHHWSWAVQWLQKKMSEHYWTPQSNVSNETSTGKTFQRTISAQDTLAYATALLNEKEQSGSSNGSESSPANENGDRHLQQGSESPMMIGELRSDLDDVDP

Cc1ccn2cc(CNC(=O)CCl)nc2c1.Cl
inactive: USP19 -0.148 | USP24 -0.106 | USP25 -0.398 | USP28 -0.272
